Screening data deposited in PubChem BioAssay by NMMLSC.
Avidin bead fluor: compound fluoresces at 488/530 nm on avidin beads; compound fluorescence 488/530 nm, flow cytometry; hits give high values; fluorescence (KMESF) at 10 µM; 220,000 tested, 0.38% active; in the data active = fluorescence above about 47
RGS8-Gao: human RGS8-Galphao interaction regulation; P09471; multiplexed bead flow cytometry, RGS8-Galphao binding; actives lie on both sides; response (percent of control binding), % at 10 µM; 220,000 tested, 0.34% active; AID 1423; in the data active = response below about 60% or above about 140%; inactive = in between;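 note: Galphao activated as the GDP aluminium fluoride complex binding bead-coupled RGS8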
Target sequence (P09471 whole entry, looked up): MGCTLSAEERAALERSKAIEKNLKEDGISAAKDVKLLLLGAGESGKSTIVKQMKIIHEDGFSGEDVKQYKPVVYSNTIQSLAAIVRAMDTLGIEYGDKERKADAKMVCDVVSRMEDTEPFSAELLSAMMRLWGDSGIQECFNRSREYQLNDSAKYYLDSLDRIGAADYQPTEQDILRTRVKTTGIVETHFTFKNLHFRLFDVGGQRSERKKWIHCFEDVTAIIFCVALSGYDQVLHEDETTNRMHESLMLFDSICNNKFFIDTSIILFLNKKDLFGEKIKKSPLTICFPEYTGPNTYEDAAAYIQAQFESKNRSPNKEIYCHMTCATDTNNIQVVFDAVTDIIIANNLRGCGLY
RGS7-Gao reg: modulates binding of RGS7 to human Galphao. Multiplexed bead flow cytometry; actives lie on both sides. binding response (% of control), % at 10 µM. 220,000 tested, 0.35% active. AID 1439; in the data active = binding response below about 49% or above about 150%; inconclusive = no clear call, values can overlap the other calls; inactive = in between;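 note: fluorescent Galphao held in activated GDP-AlF4 state binding bead-coupled RGS7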
RGS16-Gao: regulators of human RGS16-Galphao interaction. O15492+P09471. bead-based flow cytometry RGS16-Galphao binding, fluorescence; actives lie on both sides. binding response (% of control), % at 10 µM. 220,000 tested, 0.38% active. AID 1441;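 note: Galphao activated by GDP with aluminum fluoride before binding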
Target sequence (O15492 whole entry, looked up): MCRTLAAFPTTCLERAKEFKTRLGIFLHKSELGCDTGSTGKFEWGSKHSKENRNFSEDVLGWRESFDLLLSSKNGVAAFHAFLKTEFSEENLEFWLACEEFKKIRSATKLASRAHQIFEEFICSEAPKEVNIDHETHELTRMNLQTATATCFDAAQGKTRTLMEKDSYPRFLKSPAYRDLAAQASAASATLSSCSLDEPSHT
Target sequence (P09471 whole entry, looked up): as the sequence (P09471 whole entry, looked up) above
GSH bead fluor: compound fluoresces at 488/530 nm on GSH beads. GSH beads flow cytometry, compound fluorescence 488/530 nm; hits give high values. fluorescence (KMESF) at 10 µM. 190,000 tested, 0.25% active. AID 1776; in the data active = fluorescence above about 89;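 note: glutathione beads carrying GST-tagged Bcl family fusion proteins plus one bare bead set; values are compound well signal with DMSO vehicle wells as background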
RGS4-Gao reg: modulates binding of RGS4 to human Galphao; P09471; Multiplexed bead flow cytometry; actives lie on both sides; binding response (% of control), % at 10 µM; 220,000 tested, 0.33% active; AID 1415; in the data active = binding response below about 49% or above about 150%; inactive = in between;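 note: fluorescent Galphao activated with aluminum fluoride binding bead-coupled RGS4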
RGS-Gao: regulators of human RGS4-Galphao interaction | shares compounds with RGS16-Gao | multiplexed bead flow cytometry, RGS–Galpha-o binding | RGS4–Galpha-o binding response, % at 10 µM | 1,600 tested, 99% active | AID 1504;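 note: fluorescently labeled Galpha-o bound to GDP with aluminium fluoride binding biotinylated RGS beads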
Avidin counter: biotin-avidin bead binding disruption counter-screen. shares compounds with RGS16-Gao. streptavidin beads, fluorescein-biotin binding, flow cytometry. inhibition, % at 10 µM. 1,700 tested, under 10 active;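 active = inhibition above 50%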;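 note: median green fluorescence of gated singlet beads compared with DMSO control wells; 0% = DMSO wells and 100% = complete loss of bead fluorescence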
RGS8-Gao single: RGS8-Galphao interaction regulation, single point confirmation. 1,700 tested, 3% active. bead-based flow cytometry RGS8-Galphao binding, fluorescence; actives lie on both sides. binding response (% of control), % at 10 µM. shares compounds with RGS16-Gao; in the data active = binding response below about 72% or above about 130%; inactive = in between;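 note: Galphao activated as GDP AlF4 complex before binding bead RGS8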
RGS7-Gao single: RGS7-Galphao interaction regulation, single point confirmation. bead-based flow cytometry RGS7-Galphao binding; actives lie on both sides. 1,700 tested, 7.8% active. shares compounds with RGS16-Gao. response (percent of control binding), % at 10 µM; in the data active = response below about 75% or above about 130%; inactive = in between;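 note: fluorescent Galphao activated with GDP and aluminum fluoride binding bead-coupled RGS7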
RGS16-Gao single: RGS16-Galphao interaction regulation, single point confirmation | shares compounds with RGS16-Gao | bead-based flow cytometry, RGS16-Galphao binding; actives lie on both sides | response (% of control binding), % at 10 µM | 1,700 tested, 4% active | AID 1838; in the data active = response below about 74% or above about 130%; inactive = in between;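 note: Galphao activated as the GDP aluminium fluoride complex binding bead-coupled RGS16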
RGS4-Gao single: RGS4-Galphao interaction regulation, single point confirmation; shares compounds with RGS16-Gao; RGS4-Galphao binding, multiplexed bead flow cytometry; actives lie on both sides; binding response (% of control), % at 10 µM; 1,700 tested, 4% active; in the data active = binding response below about 74% or above about 130%; inactive = in between
RGS19-Gao single: confirmation of regulators of human RGS19-Galphao interaction | shares compounds with RGS16-Gao | bead-based flow cytometry RGS19-Galphao binding; actives lie on both sides | response (percent of control binding), % at 10 µM | 1,700 tested, 5% active | AID 1841; in the data active = response below about 50% or above about 160%; inactive = in between;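 note: 100% = no compound control and 0% = blank background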
Active calls of the source: *; ? = inconclusive; . = not tested or not shown; [ ] = remark or other dose. Sampled rows, rich in hits. Any-hit rate of the full collection: about 1.2%. Unless noted, the rule behind the calls is not given here.

SMILES | Avidin bead fluor | RGS8-Gao | RGS7-Gao reg | RGS16-Gao | GSH bead fluor | RGS4-Gao reg | RGS-Gao | Avidin counter | RGS8-Gao single | RGS7-Gao single | RGS16-Gao single | RGS4-Gao single | RGS19-Gao single
O=S(=O)(Cc1ccc(Cl)cc1)N1CCN(Cc2ccc3c(c2)OCO3)CC1 | 10 | 100 | ? | 94 | . | 96 | . | . | . | . | . | . | .
COc1cc(NC(=O)SC2=NCCS2)cc(OC)c1 | 3 | 60 | ? | 47 | . | 41* | . | -3 | 100 | 100 | 102 | 99 | 105
O=C(O)c1ccc(Cl)c(NC(=S)NC(=O)c2ccccc2[N+](=O)[O-])c1 | 6 | 100 | 97 | 97 | 14 | 98 | . | . | . | . | . | . | .
Oc1cc2c(cc1O)C1c3ccc(O)c(O)c3OCC1(O)C2 (stereo unspecified) | 0 | 19* | 32* | 3.4* | 18 | 67 | 67* | . | . | . | . | . | .
O=C(O)/C=C\c1ccccc1Oc1ccc(F)cc1 | 89* | 100 | 167*[activator] | 101 | 70 | 127 | 127* | 1 | 103 | 86 | 98 | 97 | 98
Cn1cc(Cl)c(/C=C(\C#N)S(=O)(=O)c2ccccc2)n1 | 6 | 99 | ? | 102 | . | 102 | . | . | . | . | . | . | .
COc1ccc(S(=O)(=O)Nc2nc3ccccc3s2)cc1 | 42 | 98 | 99 | 102 | 11 | 100 | . | . | . | . | . | . | .
O=C(Nc1ccccc1SCC1CSc2nc3ccccc3c(=O)n21)c1ccccc1Cl (stereo unspecified) | . | . | . | . | 17 | . | . | 2 | 100 | 75* | 87 | 87 | 51
Cc1ccc(-c2nnc(Nc3ccc4c(c3)OCO4)c3ccccc23)cc1S(=O)(=O)NC(C)C | 5 | 93 | 90 | 94 | 7 | 86 | . | . | . | . | . | . | .
CN1CCN(c2nc3c(c(=O)n(C)c(=O)n3C)n2CC(=O)C23CC4CC(CC(C4)C2)C3)CC1 | 35 | 117 | 140 | 156 | 48 | 157*[activator] | . | -2 | 101 | 99 | 101 | 101 | 95
Cc1cc(C)c(C(=O)OCCNC(=O)c2cccnc2)cc1C | 215* | 97 | 184*[activator] | 117 | 37 | 122 | 122* | -1 | 104 | 102 | 101 | 104 | 97
CCc1nnc(NC(=O)CC(=O)Nc2ccccc2C(=O)O)s1 | . | . | . | . | 45 | . | . | 0 | 98 | 98 | 100 | 99 | 88
COc1ccc(N2CCN(C(c3cc4cc(C)ccc4[nH]c3=O)c3nnnn3Cc3ccccc3)CC2)cc1 (stereo unspecified) | . | . | . | . | 40 | . | . | 2 | 99 | 100 | 98 | 100 | 98
COc1ccc(C(=O)CCC(=O)Nc2cccnc2)cc1 | 0 | 6.2* | 2.6* | -5.4* | 9 | 0.8* | . | -1 | 101 | 98 | 102 | 99 | 101
Cc1nn(Cc2ccc(F)cc2)c2sc(C(=O)Nc3ccccc3N3CCOCC3)cc12 | 6 | 83 | 91 | 15* | 7 | 89 | 89* | 0 | 98 | 92 | 99 | 98 | 97
O=C(CSc1nc2cc(Cl)ccc2s1)c1ccco1 | 15 | 99 | 95 | 98 | 8 | 96 | . | . | . | . | . | . | .
Cc1ccc2[nH]cc(CCNC(=O)Nc3ccccc3)c2c1 | . | . | . | . | 46 | . | . | 0 | 104 | 107 | 105 | 102 | 97
COc1ccc(NC(=S)NC2CCCCCC2)c(OC)c1 | 9 | 92 | 106 | 22* | 5 | 103 | 103* | 1 | 101 | 122 | 101 | 107 | 92
COc1ccc(N/C=C(\C(C)=O)c2ccc(OC)c(OC)c2)cc1OC | 12 | 105 | 101 | 108 | 16 | 103 | . | . | . | . | . | . | .
Cc1ccc(N2CCN(C(=O)N3CCOCC3)CC2)c(C)c1 | 25 | 106 | 103 | 108 | 9 | 105 | . | . | . | . | . | . | .
c1ccc(Nc2c(-c3ccco3)nc3ccccn23)cc1 | 14 | 99 | 94 | 95 | 4 | 95 | . | . | . | . | . | . | .
CCN(CC)C(=O)Oc1ccc(Cl)c2cccnc12 | 10 | 103 | ? | 100 | 29 | 101 | . | . | . | . | . | . | .
COc1ccc(NC(=S)Nc2ccccc2)c(OC)c1 | 17 | 109 | 107 | 115 | 12 | 106 | . | . | . | . | . | . | .
O=C(NCCCn1ccnc1)c1cc(S(=O)(=O)N2CCOCC2)ccc1F | 22 | 98 | 100 | 99 | 12 | 99 | . | . | . | . | . | . | .
O=[N+]([O-])c1ccc(Nc2nc(NC3CCCCC3)nc(N3CCCC3)n2)cc1 | 27 | 104 | 160*[activator] | 157 | 13 | 170*[activator] | . | 0 | 92 | 98 | 89 | 95 | 85
SMILES | Avidin bead fluor | RGS8-Gao | RGS7-Gao reg | RGS16-Gao | GSH bead fluor | RGS4-Gao reg | RGS-Gao | Avidin counter | RGS8-Gao single | RGS7-Gao single | RGS16-Gao single | RGS4-Gao single | RGS19-Gao single
COC(=O)c1ccccc1NC(=O)c1cnn2c(C)cc(C)nc12 | 12 | 102 | 101 | 108 | 24 | 102 | . | . | . | . | . | . | .
N#Cc1ccc(NC(=O)Nc2cccc(C#N)c2)cc1 | 5 | 96 | ? | 88 | . | 90 | . | . | . | . | . | . | .
O=c1c2ccccc2c(C=NC2CCS(=O)(=O)C2)c(O)n1-c1ccccc1 (stereo unspecified) | 8 | 94 | 91 | 93 | 27 | 90 | . | . | . | . | . | . | .
COc1nc(N)c(S(=O)(=O)c2ccccc2)cc1C#N | 8 | 145*[activator] | 117 | 407 | 49 | 124 | 124* | -1 | 103 | 98 | 108 | 100 | 118
O=C(O)c1ccc(N2C(=O)CC(N3C(=O)/C(=C/c4ccc(Cl)cc4)SC3=S)C2=O)cc1 (stereo unspecified) | 7 | 104 | ? | 103 | . | 106 | . | . | . | . | . | . | .
Cn1cc(S(=O)(=O)CC(=O)Nc2ccc3c(c2)OCO3)c2ccccc21 | 194* | 98 | 275*[activator] | 115 | 91* | 367*[activator] | . | -1 | 100 | 103 | 104 | 102 | 87
CCCn1nc(Oc2nc(N(C)C)nc(N(C)C)n2)ccc1=O | 12 | 100 | 95 | 104 | 16 | 98 | . | . | . | . | . | . | .
